Test results taken from PubChem BioAssay (Tox21).
Inconclusive results are not listed. Unmarked numbers belong to inactive results. The source made the active and inactive calls. Calls follow the shape of the dose curve; as a rule, active = well fitted cell-killing curve with a large enough effect in the repeat runs; inconclusive = weak or mixed curves; inactive = flat fitted curve, though single readings scatter.

Experiment: qHTS assay to identify small molecule antagonists of the TGF-beta/Smad signaling pathway - cell viability counter screen (AID 1346824); also: nearly all actives have a fitted effect of over 50% in size
Conditions: SBE-bla HEK293T viability, CellTiter-Glo luminescence; series mostly up to 76.8 µM; viability change, negative = cytotoxic: at the top concentration
Excerpt: U.S. Tox21 Program National Center for Advancing Translational Sciences [NCATS] NIH Chemical Genomics Center [NCGC] U.S. Environmental Protection Agency [EPA] National Institutes of Environmental Health Sciences [NIEHS] National Toxicology Program [NTP] U.S. Food and Drug Administration [FDA] Tox21 Assay Overview: Transforming growth factor beta (TGF-beta) superfamily consists of a large number of structurally related dimeric proteins that act as hormones or local mediators in regulating a wide range of biological functions. This superfamily includes TGF-betas themselves, the bone morphogenetic proteins (BMPs) and the activins. These ligands induce oligomerization of serine/threonine receptor kinases and phosphorylate the cytoplasmic signaling molecules of Smad protein family. CellSensor SBE-bla HEK 293T cell line (Life Technologies, Carlsbad, CA), responsive to TGF-beta was used to screen Tox21 10K compound library for identification of agonists/antagonists of the Smad signaling pathway. This cell line contains a beta-lactamase reporter gene under control of the Smad binding element (SBE) stably integrated into HEK 293T cells. Also cytotoxicity of the compounds was tested in parallel by measuring the cell viability using CellTiter-Glo assay system in the same wells.
Tox21 Assay Protocol Summary: SBE-bla HEK 293T cells were dispensed at 4,000/well in 5 uL of assay medium into black wall/clear-bottom 1536-well plates using a Multidrop Combi (ThermoFisher Scientific, Waltham, MA) dispenser. After the assay plates were incubated at 37 C and 5% CO2 for an overnight, 23 nL of compounds dissolved in DMSO, positive controls or DMSO only was transferred to the assay plate by a Pintool station (Kalypsys, San Diego, CA). Compound transfer was followed by the addition of 1 uL of 0.25 ng/mL TGF-beta1 or assay buffer using two separate tips of Flying Reagent Dispenser (FRD, Aurora Discovery, San Diego, CA). The assay plates were incubated at 37 C and 5% CO2 for 5 hr. One uL of LiveBLAzer B/G FRET substrate (Life Technologies) was added using a Flying Reagent Dispenser (FRD, Aurora Discovery, San Diego, CA) and the plates were incubated at room temperature for 2 hr. Fluorescence intensity (405 nm excitation, 460 nm and 530 nm emissions) was measured using an Envision plate reader (PerkinElmer, Shelton, CT). For cytotoxicity read, 4 uL of CellTiter-Glo reagent (Promega Corporation, Madison, WI) was added to each well of the assay plates using FRD. After 30 min incubation at room temperature, the luminescence intensity was measured using ViewLux plate reader (PerkinElmer).
% is scaled to controls: 0 for no effect and ±100 for the full control effect.

Q: For C=CC(C)(CCC=C(C)C)OC=O (stereo not given), which “viability change, negative = cytotoxic” value is on record?
A: Its value is 18.5%.

Q: With CCCCCCCCCCOC(=O)c1ccccc1C(=O)OCCCCCCCC as the compound, how does the “viability change, negative = cytotoxic” value read?
A: Its value is 6.79%.

Q: With C=Cc1cccc(C)c1 as the compound, how does the Potency read?
A: Its Potency is “inactive”.

Q: For O=C(c1ccc(O)c(O)c1)c1ccc(O)cc1O, which “viability change, negative = cytotoxic” value is on record?
A: The value was -4.11%.

Q: Which “viability change, negative = cytotoxic” value does the source give for C[Si](Cl)(c1ccccc1)c1ccccc1 here?
A: Its value is -8.25%.

Q: With C1CCC(SSC2CCCCC2)CC1 as the compound, how does the “viability change, negative = cytotoxic” value read?
A: Its value is 0.158%.

Q: For Cc1nc(-c2ccc(Cl)cc2)oc1COC(C)(C)C(=O)O, which “viability change, negative = cytotoxic” value is on record?
A: The value was 3.63% [at 35.3 µM].

Q: With CC(C)(C)NSc1nc2ccccc2s1 as the compound, how does the “viability change, negative = cytotoxic” value read?
A: The value was 0.853%.

Q: Which “viability change, negative = cytotoxic” value does the source give for C=CC(=O)OCCOC(=O)C=C here?
A: The value was 12.3%.

Q: For [Cl][Pt-2]([Cl])([Cl])[Cl], which “viability change, negative = cytotoxic” value is on record?
A: The value was -2.73%.

Q: For OC1CCC(C2CCCCC2)CC1 (stereo not given), which “viability change, negative = cytotoxic” value is on record?
A: Its value is -5.48%.

Q: For CC(C)CCCCCOC(=O)CCS, which “viability change, negative = cytotoxic” value is on record?
A: The value was 6.32%.

Q: Which “viability change, negative = cytotoxic” value does the source give for Cc1cc(C(C)(C)C)cc(C)c1CC1=NCCN1 here?
A: The value was -8.7% [at 35.3 µM].

Q: Which “viability change, negative = cytotoxic” value does the source give for Cc1ccc(C(=O)O)cc1 here?
A: The value was -3.08%.

Q: With COc1ccc2c(c1)c(CC(=O)OC/C=C(\C)CC/C=C(\C)CCC=C(C)C)c(C)n2C(=O)c1ccc(Cl)cc1 as the compound, how does the “viability change, negative = cytotoxic” value read?
A: Its value is -9.49% [at 35.3 µM].

Q: Which “viability change, negative = cytotoxic” value does the source give for O=C(O)Cc1ccc2c(c1)C(=O)c1ccccc1CO2 here?
A: The value was 16.1% [at 35.3 µM].

Q: Which “viability change, negative = cytotoxic” value does the source give for Cc1c(F)c(N2CCNC(C)C2)cc2c1c(=O)c(C(=O)O)cn2C1CC1 (stereo not given) here?
A: The value was 2.18% [at 35.3 µM].

Q: For Cc1cccc(C)c1NC(=O)c1ccc(N)cc1, which “viability change, negative = cytotoxic” value is on record?
A: Its value is 0.741% [at 35.3 µM].

Q: With CC(C)=CCC1=C(O)c2ccccc2C(=O)C1=O as the compound, how does the “viability change, negative = cytotoxic” value read?
A: Its value is -1.68%.

Q: For C/C=C/C=C/COC(=O)C(C)C, which “viability change, negative = cytotoxic” value is on record?
A: Its value is 21.4%.

Q: With CCCC1CCC(=O)CC1 as the compound, how does the “viability change, negative = cytotoxic” value read?
A: Its value is 2.54%.

Q: For CC(C)OC(=O)C(O)(CC(=O)O)CC(=O)O, which “viability change, negative = cytotoxic” value is on record?
A: Its value is 0.606%.

Q: For CN1CCC[C@@H]1CCO[C@](C)(c1ccccc1)c1ccc(Cl)cc1, which “viability change, negative = cytotoxic” value is on record?
A: The value was -24.4% [at 35.3 µM].

Q: With CCOc1ccc2ccccc2c1C(=O)N[C@@H]1C(=O)N2[C@@H]1SC(C)(C)[C@@H]2C(=O)O as the compound, how does the “viability change, negative = cytotoxic” value read?
A: Its value is 0.529% [at 35.3 µM].

Q: Which “viability change, negative = cytotoxic” value does the source give for CC(CO)Oc1ccccc1 (stereo not given) here?
A: The value was -2.98%.

Q: With FC(F)(F)c1cccc(Cl)c1 as the compound, how does the “viability change, negative = cytotoxic” value read?
A: The value was 0.486%.

Q: With Sc1nc2ccccc2s1 as the compound, how does the “viability change, negative = cytotoxic” value read?
A: The value was -12.1%.

Q: Which “viability change, negative = cytotoxic” value does the source give for CCCCCCOC(=O)C(C)CC (stereo not given) here?
A: The value was 5.66%.

Q: For C=C(C)C(=O)OCCCCCCCCCC, which “viability change, negative = cytotoxic” value is on record?
A: The value was 2.77%.

Q: For CCCCCCCCCCCC(=O)OCC(C)OC(=O)CCCCC(=O)O (stereo not given), which “viability change, negative = cytotoxic” value is on record?
A: Its value is 22.6% [at 35.3 µM].

Q: With CC1=Nc2ccccc2C1(C)C as the compound, how does the “viability change, negative = cytotoxic” value read?
A: Its value is -0.731%.

Q: For S=C([S-])NCCNC(=S)[S-].S=C([S-])NCCNC(=S)[S-].[Mn+2].[Zn+2], which “viability change, negative = cytotoxic” value is on record?
A: The value was 0.144% [at 35.3 µM].

Q: Which “viability change, negative = cytotoxic” value does the source give for c1ccc(SSc2ccccc2)cc1 here?
A: The value was 4.67%.

Q: Which “viability change, negative = cytotoxic” value does the source give for Cc1ccc(N/N=c2\c(=O)cc/c(=N\Nc3ccc(S(=O)(=O)O)cc3)c2=O)c(C)c1 here?
A: The value was 6.56%.

Q: With C[C@H]1NCc2cc(-c3ccc4c(=O)c(C(=O)O)cn(C5CC5)c4c3OC(F)F)ccc21 as the compound, how does the viability change, negative = cytotoxic read?
A: The viability change, negative = cytotoxic was -2.18% [at 15.8 µM].

Q: For Cc1ccc(-c2ccccc2)cc1, which “viability change, negative = cytotoxic” value is on record?
A: Its value is 1.51%.

Q: Which “viability change, negative = cytotoxic” value does the source give for COc1ccc2cc1Oc1ccc(cc1)C[C@H]1c3c(cc4c(c3Oc3cc5c(cc3OC)CCN(C)[C@@H]5C2)OCO4)CCN1C here?
A: Its value is -3.54% [at 35.3 µM].

Q: For Clc1nnc(Cl)c2ccccc12, which “viability change, negative = cytotoxic” value is on record?
A: Its value is -4.34%.

Q: Which “viability change, negative = cytotoxic” value does the source give for O=C(O)c1cc(N=Nc2ccc([N+](=O)[O-])cc2)ccc1O here?
A: Its value is 15.2%.

Q: For O=C(O)CCN(C1(C(=O)NO)CCCC1)S(=O)(=O)c1ccc(Oc2ccc(F)cc2)cc1, which “viability change, negative = cytotoxic” value is on record?
A: Its value is 4.67%.
